Screening results: PubChem BioAssay, National Center for Advancing Translational Sciences (NCATS)
Shown is part of a subset that was picked to be rich in hits.
HT1080-NT tox: kills 2HG-producing HT-1080-NT fibrosarcoma cells; HT-1080-NT fibrosarcoma viability, CellTiter-Glo ATP luminescence, 48 h; Potency, µM (series often up to 46.1 µM), for inactives: at the top dose activity, negative = less viability, most hits filed as cytotoxic; hit rate 1.6% among 360,000;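 note: NT is the 2HG producing partner of a matched IDH1 knockdown line; potency is the fitted concentration of half-maximal effect; 0% = DMSO-treated cells and -100% = media-only wells without cells; nearly all actives have a fitted effect of over 55% in size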
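Viability by CellTiter-Glo luminescence after 48 h compound exposure at 37C of HT-1080-NT cells (750/well, RPMI, 5% FBS). % activity scaled between DMSO wells and medium-only wells, then curve-fitted and categorized by curve class.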
HT1080 IDH1KD tx: toxicity to HT-1080 IDH1 knockdown cells (counter line) | HT-1080 IDH1 knockdown viability, ATP luminescence, 48 h | Potency, µM (top dose mostly 46.1 µM), for the others: top-dose activity, negative = toxicity, most hits filed as cytotoxic | hit rate 2% among 360,000 | AID 686971;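 note: potency is the fitted concentration of half-maximal effect; 0% = DMSO wells and -100% = cell-free medium wells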
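Luminescent ATP read-out (CellTiter-Glo, 10 min at room temperature) after 48 h compound exposure at 37 °C gave viability of IDH1-knockdown HT-1080 cells. Activity was normalised to DMSO and cell-free wells, then fitted as concentration-response curves.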
ALOX12 inh: inhibitors of human 12S-lipoxygenase ALOX12. purified 12hLO, xylenol orange hydroperoxide absorbance. Potency, µM (doses to about 108 µM), inactives show top-dose activity change, negative = inhibition, actives largely listed as inhibitors. hit rate 1.1% among 580,000; note: potency is the fitted concentration of half-maximal effect
Target sequence (P18054 whole entry, looked up): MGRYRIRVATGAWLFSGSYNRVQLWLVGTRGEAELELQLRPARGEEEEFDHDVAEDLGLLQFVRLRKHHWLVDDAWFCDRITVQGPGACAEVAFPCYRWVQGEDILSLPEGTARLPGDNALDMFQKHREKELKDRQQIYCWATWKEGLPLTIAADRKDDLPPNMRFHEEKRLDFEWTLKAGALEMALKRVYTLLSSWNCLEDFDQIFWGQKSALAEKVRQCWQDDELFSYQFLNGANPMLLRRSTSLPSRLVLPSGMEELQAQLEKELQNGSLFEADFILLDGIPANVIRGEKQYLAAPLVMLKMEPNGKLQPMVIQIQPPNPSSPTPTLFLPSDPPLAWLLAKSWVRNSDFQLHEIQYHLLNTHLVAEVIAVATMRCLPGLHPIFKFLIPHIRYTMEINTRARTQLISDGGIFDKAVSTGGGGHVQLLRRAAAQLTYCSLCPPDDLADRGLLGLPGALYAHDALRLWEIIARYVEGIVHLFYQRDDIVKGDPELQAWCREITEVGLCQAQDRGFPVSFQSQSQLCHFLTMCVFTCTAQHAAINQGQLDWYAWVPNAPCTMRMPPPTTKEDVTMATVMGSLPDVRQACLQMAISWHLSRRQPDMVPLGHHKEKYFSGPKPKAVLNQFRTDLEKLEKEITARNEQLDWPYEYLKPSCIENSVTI
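Purified human 12hLO (150 nM final) in 25 mM Hepes, 0.01% Triton X-100, pH 7.0 was preincubated 15 min at room temperature with compound. Then 40 uM arachidonic acid was added, 30 min. Hydroperoxide was read by Fe-XO absorbance ratio 573/405 nm.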
TDP1 cell noCPT: qHTS for Inhibitors of human tyrosyl-DNA phosphodiesterase 1 (TDP1): qHTS in cells in absence of CPT. DT40 Tdp1-/- hTDP1 cells, no CPT, ATP luminescence, 48 h. Potency, µM (doses to about 46.2 µM), without a hit: top-dose activity change, negative = growth inhibition, usual class: inhibitors. hit rate 15% among 420,000; note: potency is the fitted concentration of half-maximal effect; nearly all actives have a fitted effect of over 55% in size
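DT40 Tdp1-/-;hTDP1 cells, no CPT (DMSO vehicle only), 400 cells/well; compounds pin-transferred; ≥48 hr, 37 °C; CellTiter-Glo 30 min RT dark, luminescence read.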
TDP1 cell CPT: growth inhibition of DT40 Tdp1-/-;hTDP1 cells with camptothecin (screen for TDP1 inhibitors) | hit rate 12% among 420,000 | chicken DT40 Tdp1-/-;hTDP1 cells + 20 nM CPT, ATP luminescence, 48 h | Potency, µM (top dose mostly 46.2 µM), for the others: top-dose activity change, negative = growth inhibition, hits mostly inhibitors | AID 686979; note: potency is the fitted concentration of half-maximal effect; nearly all actives have a fitted effect of over 55% in size
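Cell growth measured by CellTiter-Glo luminescence after a minimum 48 h, 37 C compound exposure with 20 nM CPT in Tdp1-knockout DT40 cells stably expressing hTDP1, seeded 400/well; qHTS titration format.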
IL-1B inflam inh: blocks inflammasome-driven IL-1 beta release | hit rate 4.7% among 360,000 | THP-1 LPS/ATP IL-1B secretion, AlphaLISA, 16 h; stronger effect = lower value | activity change, % at 57.5 µM; in the data active = activity change below about -50%; inconclusive = mostly about -30% to -49%
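Secreted IL-1B measured by AlphaLISA bead assay after 16 h compound exposure of THP-1 cells; compounds (final up to 57.5 uM) added 1 h before LPS (250 ng/mL) and ATP (1.25 mM) stimulation; lower signal means less secretion.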
Numbers without * were called inactive; [ ] = remark or other dose. Unless noted, calls come from the whole dose curve; as a rule, active = well fitted curve in the direction sought with a large enough effect; inconclusive = small, poorly fitted or top-dose-only effect, or another doubt; inactive = no such curve, though single readings can be large; an effect the other way counts as inactive or inconclusive. Unless noted, % is set by controls: 0 for no effect and ±100 for the full control effect.

Cn1c(=O)c2c(nc(CN3CCN(Cc4ccccc4)CC3)n2Cc2ccc(F)cc2)n(C)c1=O was read as HT1080-NT tox -28%, HT1080 IDH1KD tx 0%, ALOX12 inh 5%, TDP1 cell noCPT inconclusive, TDP1 cell CPT inconclusive and IL-1B inflam inh 16.
For O=C(c1ccc(Br)cc1)c1coc2ccc(O)cc12 the results were HT1080-NT tox -16%, HT1080 IDH1KD tx -6%, ALOX12 inh 22µM*, TDP1 cell noCPT inconclusive and TDP1 cell CPT inconclusive.
`O=C1NC[C@H](c2ccccc2)OC(=O)[C@H](Cc2ccc(F)cc2)C/C=C\C[C@@H]1CC(=O)N(CCO)Cc1ccccc1` gave HT1080-NT tox -1%, HT1080 IDH1KD tx 0%, ALOX12 inh inconclusive, TDP1 cell noCPT 16µM*, TDP1 cell CPT 21µM* and IL-1B inflam inh -21.
For O=C(CSc1nc(Nc2ccccc2)nc(N2CCOCC2)n1)Nc1ccc([N+](=O)[O-])cc1 the results were HT1080-NT tox 8%, HT1080 IDH1KD tx 7%, ALOX12 inh -18%, TDP1 cell noCPT 15µM*, TDP1 cell CPT 18µM* and IL-1B inflam inh inconclusive.
Cc1cccc(-n2ncc3c2ncn2nc(-c4ccco4)nc32)c1 was read as ALOX12 inh -8%.
Cc1cccc(N2CCN(C(=O)Cn3nc(C)n4cccc4c3=O)CC2C)c1 (stereo not drawn) was read as HT1080-NT tox -4%, HT1080 IDH1KD tx -1%, ALOX12 inh 2%, TDP1 cell noCPT -25%, TDP1 cell CPT inconclusive and IL-1B inflam inh 4.
Screening CCOC(=O)CN(C(=O)CSc1nnc2c(n1)[nH]c1ccc(F)cc12)c1ccccc1 returned HT1080-NT tox -12%, HT1080 IDH1KD tx -18%, ALOX12 inh -23%, TDP1 cell noCPT inconclusive, TDP1 cell CPT 21µM* and IL-1B inflam inh inconclusive.
For O=C1Nc2ccccc2C2(CCN(C(=O)c3ccccc3)C2)O1 (stereo not drawn) the results were ALOX12 inh 35%[176 µM].
`COC(=O)[C@@H](C)NC(=O)[C@H]1CN(C(=O)Nc2ccccc2)CCN1C(=O)NC(C)C` gave ALOX12 inh 24%[176 µM].
Screening CC(C)C[C@@]12C(=O)N(c3cccc(F)c3)C(=O)N1[C@H](c1ccc(Br)cc1)[C@@H]1C(=O)N(C(C)(C)C)C(=O)[C@@H]12 returned HT1080-NT tox 17%, HT1080 IDH1KD tx 10%, ALOX12 inh -14%, TDP1 cell noCPT 21µM*, TDP1 cell CPT inconclusive and IL-1B inflam inh -2.
`COc1ccc(OC)c(CCNC(=O)c2ccc3c(c2)N(Cc2ccc(C)cc2)CCS3)c1` gave ALOX12 inh inconclusive, TDP1 cell noCPT 23µM* and TDP1 cell CPT inconclusive.
CCN(CC)c1ccc(-c2nn3c(-c4ccccc4OC)nnc3s2)cc1 was read as HT1080-NT tox 1µM*, HT1080 IDH1KD tx inconclusive, TDP1 cell noCPT 1.2µM*, TDP1 cell CPT 1.3µM* and IL-1B inflam inh 0.
CN1C(=O)C2(CCN(Cc3cccc4ccccc34)C2)c2ccccc21 (stereo not drawn) was read as ALOX12 inh -10%[176 µM].
CC(=O)c1ccc(NC(=S)Nc2ccc(Br)c(Cl)c2)cc1 was read as HT1080-NT tox -18%, HT1080 IDH1KD tx -28%, ALOX12 inh inconclusive, TDP1 cell noCPT inconclusive, TDP1 cell CPT inconclusive and IL-1B inflam inh inconclusive.
`COCCN1C=C(C(=O)OC)C(c2ccccc2C(F)(F)F)C(C(=O)OC)=C1` gave HT1080-NT tox 13%, HT1080 IDH1KD tx 18%, ALOX12 inh 12%, TDP1 cell noCPT inconclusive, TDP1 cell CPT inconclusive and IL-1B inflam inh -6.
CCOC(=O)C1CN(S(=O)(=O)c2ccc(OC)cc2)c2ccccc2O1 (stereo not drawn) was read as HT1080-NT tox -3%, HT1080 IDH1KD tx 21%, ALOX12 inh 1%, TDP1 cell noCPT -18%, TDP1 cell CPT 6% and IL-1B inflam inh 45.
`Cc1cc(C)nc(/N=C(\N)Nc2ccc(OCc3ccccc3)cc2)n1` gave HT1080-NT tox 18µM*, HT1080 IDH1KD tx inconclusive, ALOX12 inh inconclusive, TDP1 cell noCPT 12µM*, TDP1 cell CPT 12µM* and IL-1B inflam inh -93*.
CC(=O)c1ccc(NC(=O)c2sc(-n3nc(C)c(Cc4ccc5c(c4)OCO5)c3C)nc2C)cc1 was read as ALOX12 inh inconclusive, TDP1 cell noCPT 16µM* and TDP1 cell CPT 16µM*.
`O=C(CN1CCN(S(=O)(=O)c2ccc(F)cc2)CC1)c1ccc(O)c(O)c1` gave HT1080-NT tox -3%, HT1080 IDH1KD tx -3%, ALOX12 inh inconclusive, TDP1 cell noCPT 23µM*, TDP1 cell CPT inconclusive and IL-1B inflam inh 14.
`O=C(c1cccnc1)N1CCC(Oc2cccnc2)C1` (stereo not drawn) gave ALOX12 inh 0%.
CSc1cccc(NC(=O)c2ccc3c(c2)OCC(=O)N3)c1 was read as ALOX12 inh 30%.
Screening O=C(NN=C1CCCCCC1)c1cc(-c2ccccc2)nc2ccccc12 returned HT1080-NT tox -26%, HT1080 IDH1KD tx inconclusive, ALOX12 inh 26%, TDP1 cell noCPT 15µM*, TDP1 cell CPT 16µM* and IL-1B inflam inh 44.
Cc1ccc(C)c(N2CCN(C(=O)C3CCN(S(=O)(=O)c4c(C)noc4C)CC3)CC2)c1 was read as HT1080-NT tox -25%, HT1080 IDH1KD tx 18µM*, ALOX12 inh -8%, TDP1 cell noCPT 8.2µM*, TDP1 cell CPT 10µM* and IL-1B inflam inh inconclusive.
For CC(=O)NCCC(=O)N1CCCCC1C(=O)Nc1ccc(-n2nc(C)cc2C)cc1 (stereo not drawn) the results were ALOX12 inh 11%.
`COc1cc2ccccc2cc1C(=O)N1CCN(c2nc3c(F)cccc3s2)CC1` gave ALOX12 inh -23%, TDP1 cell noCPT 16µM* and TDP1 cell CPT 21µM*.
`CS(=O)(=O)c1ccc(OCCCN2CCC(C(O)(c3ccccc3)c3ccccc3)CC2)cc1` gave ALOX12 inh 1%.
For COC(=O)C1=C(C)NC(C)=C(C(=O)OC(C)C)C1c1cccc2nonc12 (stereo not drawn) the results were HT1080-NT tox 5%, HT1080 IDH1KD tx -16%, ALOX12 inh inconclusive, TDP1 cell noCPT inconclusive, TDP1 cell CPT inconclusive and IL-1B inflam inh -12.
